A selection: hits, their analogues and other compounds. The true share with any hit is near 1.5%.
TcdB GH inh – blocks C. difficile toxin B glycohydrolase activity | P18177 | TcdB glycohydrolase enzymatic assay, plate reader | inhibition, % at 9.99 µM | 0.24% of 350,000 active; in the data active = inhibition above about 10%
Vc quorum ag – quorum light induction in luxS cqsA deficient V. cholerae. 0.16% of 350,000 active. activation, % at 18.7 µM. V. cholerae BH1578 lux reporter, luminescence, 6 h; in the data active = activation mostly above about 9.7%, no sharp cut-off
CCHFV vOTU inh – CCHFV vOTU protease inhibition. inhibition, % at 11.5 µM. AID 651958. 0.55% of 370,000 active. Pep-AMC fluorescence; in the data active = inhibition above about 30%; note: 0% = vehicle wells with enzyme and 100% = no enzyme wells
PriA SSB inh – K. pneumoniae PriA-SSBct interaction inhibition | AlphaScreen SSBct-PriA binding, biotinylated peptide | inhibition, % at 33 µM | 0.6% of 430,000 active; in the data active = inhibition mostly above about 37%, no sharp cut-off; inactive = mostly below about 20%;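 note: plate controls were negative control peptide for no effect and reference peptide for full effect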
PrPC surface inh – cell surface PrPC inhibition, primary TR-FRET screen; P04156; TR-FRET read-out; inhibition, % at 13.8 µM; 0.43% of 370,000 active; AID 720596; in the data active = inhibition above about 24%; note: 0% = median of the test wells and 100% = reference compound wells
DUSP3 inh – inhibitors of human VHR1 phosphatase (DUSP3); P51452; recombinant VHR phosphatase, pNPP absorbance; inhibition, % at 13.3 µM; 0.52% of 290,000 active; AID 1654; in the data active = inhibition above about 50%
* = called active by the depositor.

What do the screens show for `C=CCn1c(SCC(=O)c2cc(C)n(CCOC)c2C)nc2scc(-c3ccc(C)cc3)c2c1=O`?
PriA SSB inh: -5

How did CC1(C)CC(=NNC(=S)Nc2ccccc2F)c2cc(O)ccc2O1 do in these assays?
PriA SSB inh: 45*

What do the screens show for `O=S(=O)(CCc1ccccc1)NCCc1ccc(N2CCCC2)cc1`?
PriA SSB inh: 7

What do the screens show for `Cc1onc(-c2ccccc2Cl)c1C(=O)NCCn1c(C)cc2ccccc21`?
Vc quorum ag: 2; PriA SSB inh: 87*; DUSP3 inh: 13

Results for C=CCn1nc([N+](=O)[O-])nc1Sc1cccc2cccnc12 ?
Vc quorum ag: 0; PriA SSB inh: 102*; DUSP3 inh: 2

What do the screens show for `O=C(COc1ncnc2ccccc12)NCCc1ccc(F)cc1`?
TcdB GH inh: 13*; Vc quorum ag: -1; CCHFV vOTU inh: -16; PriA SSB inh: -5; PrPC surface inh: 2; DUSP3 inh: 14

What do the screens show for `O=C(c1ccccc1)N1CCN(C(=O)c2ccccc2)CC1`?
Vc quorum ag: 4; CCHFV vOTU inh: 4; PriA SSB inh: -1; PrPC surface inh: -10; DUSP3 inh: -22

What do the screens show for `Cc1ccc(C(=O)NC(=O)OCCn2c(C)cnc2[N+](=O)[O-])cc1`?
TcdB GH inh: 15*; Vc quorum ag: inactive; CCHFV vOTU inh: 3; PriA SSB inh: -14; PrPC surface inh: -6; DUSP3 inh: 30

Results for COc1ccc(Cl)cc1S(=O)(=O)Nc1ccncc1 ?
TcdB GH inh: 1; Vc quorum ag: -1; CCHFV vOTU inh: -11; PriA SSB inh: -12; PrPC surface inh: 6; DUSP3 inh: 17

How did Cc1ccccc1C1=C/C(=C(\SS/C(C(=O)c2ccc(OCC(=O)O)c(Cl)c2Cl)=C2\C=C(c3ccccc3C)SS2)C(=O)c2ccc(OCC(=O)O)c(Cl)c2Cl)SS1 do in these assays?
TcdB GH inh: -2; Vc quorum ag: inactive; CCHFV vOTU inh: 11; PriA SSB inh: 62*; PrPC surface inh: 7

What do the screens show for `O=C(NCc1ccncc1)[C@@H]1CCCN1C(=O)[C@@H]1CCCN1`?
TcdB GH inh: 12*; CCHFV vOTU inh: -8; PrPC surface inh: -6

How did O=[N+]([O-])c1ccc(N2CCCCC2)cc1[N+](=O)[O-] do in these assays?
PriA SSB inh: 73*

What do the screens show for `NC(=NOC(=O)COc1ccc(Br)cc1)c1cccnc1`?
PriA SSB inh: -2

Results for Cc1ccccc1OCC(=O)N1CCC(c2ccsc2)CC1 ?
PriA SSB inh: -24

Results for O=C(C[C@H]1CC[C@H]2[C@@H](COC[C@H](O)CN2C(=O)Nc2ccc(Cl)c(Cl)c2)O1)NCc1ccncc1 ?
TcdB GH inh: 13*

How did CCOC(=O)c1ccc(N=Cc2nc(-c3ccccc3)oc2OC(C)=O)cc1 do in these assays?
Vc quorum ag: -9; CCHFV vOTU inh: 0; PriA SSB inh: -10; PrPC surface inh: 10; DUSP3 inh: 18

What do the screens show for `Cc1cc(CNC(=O)Nc2ccc3c(c2)OCO3)c(C)o1`?
PriA SSB inh: 39*

What do the screens show for `N#CCC(=O)NCC1(c2ccccc2)CCCC1`?
Vc quorum ag: 25*; CCHFV vOTU inh: 13; PriA SSB inh: 5; PrPC surface inh: -2; DUSP3 inh: 13

What do the screens show for `COc1ccc(CC(N)=Nn2cnnc2)cc1Cl`?
PriA SSB inh: -6

How did O=C(CSc1nnc(-c2ccccn2)n1Cc1ccco1)Nc1ccccc1Br do in these assays?
PriA SSB inh: 44

How did Cc1cc(C)cc(C(=O)N2CCN(c3nccn3-c3cccc(Cl)c3)CC2)c1 do in these assays?
PriA SSB inh: 73

How did CC(C)(C)OC(=O)N1CCC(c2c(C(=O)N3CCN(C(=O)c4ccco4)CC3)cnn2-c2cccc(Cl)c2)CC1 do in these assays?
TcdB GH inh: 0; Vc quorum ag: 0; CCHFV vOTU inh: 10; PriA SSB inh: 6; PrPC surface inh: 0; DUSP3 inh: 58*

How did CN(C)CCCN(C(=O)c1ccc2ccccc2c1)c1nc2cc3c(cc2s1)OCO3 do in these assays?
TcdB GH inh: 3; Vc quorum ag: inactive; CCHFV vOTU inh: 22; PriA SSB inh: 29; PrPC surface inh: -27; DUSP3 inh: 31

Results for O=C(c1ccc2nsnc2c1)N1CCCC(Cc2nc(C3CC3)no2)C1 (stereo not drawn) ?
PriA SSB inh: -14

How did c1cnc2c(c1)c1nccnc1c1cccnc12 do in these assays?
PriA SSB inh: 114*

Screening data deposited in PubChem BioAssay by several laboratories.
